This is an account of results in PubChem BioAssay (EPA / NIEHS).

The structures appear in SMILES notation. Inconclusive results are not listed. Calls of active or inactive are those of the source. Rule for the calls: active = hit-call score of the fitted dose curve at least 0.9, where 1 is the maximum; inconclusive = response in the unintended direction; inactive = score below 0.9.

Muscarinic acetylcholine receptor M2 (Homo sapiens), sequence (P08172 whole entry, looked up): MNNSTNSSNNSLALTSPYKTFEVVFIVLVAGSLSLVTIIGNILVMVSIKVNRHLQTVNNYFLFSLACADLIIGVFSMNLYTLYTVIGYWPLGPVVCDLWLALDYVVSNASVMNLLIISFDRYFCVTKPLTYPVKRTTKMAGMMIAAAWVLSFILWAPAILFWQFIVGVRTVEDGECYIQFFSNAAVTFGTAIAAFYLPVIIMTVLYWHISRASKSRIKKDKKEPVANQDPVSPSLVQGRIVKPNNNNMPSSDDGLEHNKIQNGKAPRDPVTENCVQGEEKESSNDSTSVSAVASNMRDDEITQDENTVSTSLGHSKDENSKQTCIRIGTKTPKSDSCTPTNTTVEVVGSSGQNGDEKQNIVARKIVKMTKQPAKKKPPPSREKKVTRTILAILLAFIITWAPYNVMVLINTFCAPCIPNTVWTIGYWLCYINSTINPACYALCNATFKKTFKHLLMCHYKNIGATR

The target of one experiment is D(1A) dopamine receptor (Homo sapiens) (UniProt P21728). The experiment is described as follows: NVS_GPCR_hDRD1: NovaScreen (NVS) G Protein-Coupled Receptor Assay for human Dopamine Receptor D1 (DRD1) (AID 2283269). The method in brief: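 Radioligand displacement binding on membranes/protein extracted from HEK293 expressing human D1, cell-free; read 1 h after dosing by filter-based scintillation counting. Primary screen in duplicate at 25 uM, actives followed up in concentration series; signal loss versus DMSO baseline.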
D(1A) dopamine receptor (Homo sapiens), sequence (P21728 whole entry, looked up): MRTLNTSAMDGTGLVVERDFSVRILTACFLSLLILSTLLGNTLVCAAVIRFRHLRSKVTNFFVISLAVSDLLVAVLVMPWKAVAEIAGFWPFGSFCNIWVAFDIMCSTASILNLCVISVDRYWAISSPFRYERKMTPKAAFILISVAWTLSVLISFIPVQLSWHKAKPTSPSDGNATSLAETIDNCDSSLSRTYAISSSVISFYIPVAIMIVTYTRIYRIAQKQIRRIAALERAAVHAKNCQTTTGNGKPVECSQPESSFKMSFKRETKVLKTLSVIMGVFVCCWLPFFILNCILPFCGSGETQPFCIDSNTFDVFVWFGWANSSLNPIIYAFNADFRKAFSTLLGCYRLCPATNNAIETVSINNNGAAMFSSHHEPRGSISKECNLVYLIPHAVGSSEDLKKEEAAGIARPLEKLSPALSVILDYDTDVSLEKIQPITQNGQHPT
For the molecule `CSC(C)(C)C=NO`, the molecule was called inactive.
On the same count and under the same terms, in the case of `CCOP(=S)(Oc1ccc([N+](=O)[O-])cc1)c1ccccc1` (stereo unspecified) it was “inactive”; in that of `COP(N)(=S)OC`, “inactive”.
Take `N#Cc1c(-c2ccc(Cl)cc2)[nH]c(C(F)(F)F)c1Br`: the call was inactive.
On to `CC(C)Nc1ccc(Nc2ccccc2)cc1`, for which the AC50 was 25 µM (active).
With `Nc1ccc([N+](=O)[O-])cc1Cl`, the call was inactive.
`O=c1ssc(Cl)c1Cl`: the AC50 was 1.21 µM (active).
As to `Oc1ccccc1Br`, the result was inactive.

A further experiment deals with Muscarinic acetylcholine receptor M2 (Homo sapiens) (UniProt P08172). The experiment is described as follows: NVS_GPCR_hM2: NovaScreen (NVS) G Protein-Coupled Receptor Assay for human Muscarinic, M2 Receptor (AID 2283273). The essentials:
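Cell-free radioligand binding using membranes from CHO cells expressing the receptor; filter-based scintillation counting after 1 hour of compound exposure. Loss of specific binding relative to DMSO baseline; primary screen at 25 uM in duplicate, actives then run in concentration series.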
Take `CC(C)(C)OOC(C)(C)C`: the outcome was inactive.
On to `CSC(C)(C)C=NO`, for which the call was inactive.
On to `CCC(C)(C)c1ccc(O)cc1`, for which the molecule was called inactive.
As to `CC(C)Nc1ccc(Nc2ccccc2)cc1`, the AC50 is 2.71 µM (active).

A further experiment deals with human Neurokinin, NK2 Receptor, TACR2 (gene 6865) (UniProt P21452). As to the kind of experiment: NVS_GPCR_hNK2: NovaScreen (NVS) G Protein-Coupled Receptor Assay for human Neurokinin, NK2 Receptor (AID 2283278).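 Note: actives reduce bound radioligand signal relative to DMSO baseline.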 The essentials: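 Radioligand binding on membranes from CHO cells expressing receptor, filter-based scintillation read 4 h after dosing. Initial duplicate screen at 25 uM, actives in concentration series; loss of signal versus DMSO.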
human Neurokinin, NK2 Receptor, TACR2 (gene 6865), sequence (P21452 whole entry, looked up): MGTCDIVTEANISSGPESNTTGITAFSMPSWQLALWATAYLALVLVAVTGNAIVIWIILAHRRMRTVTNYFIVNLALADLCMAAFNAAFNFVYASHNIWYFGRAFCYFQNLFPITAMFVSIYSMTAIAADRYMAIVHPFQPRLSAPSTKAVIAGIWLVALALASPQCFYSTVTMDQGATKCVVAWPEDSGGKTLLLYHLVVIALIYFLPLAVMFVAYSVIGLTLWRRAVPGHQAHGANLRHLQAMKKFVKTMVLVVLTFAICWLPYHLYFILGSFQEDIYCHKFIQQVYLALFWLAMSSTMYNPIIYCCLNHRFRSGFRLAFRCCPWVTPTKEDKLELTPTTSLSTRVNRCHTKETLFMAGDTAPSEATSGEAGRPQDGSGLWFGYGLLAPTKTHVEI
Consider `CCOP(=S)(OCC)SCSc1ccc(Cl)cc1`, for which the molecule was classed as inactive.
Same read-out and setting: in the case of `CCOP(=S)(OCC)SCn1nnc2ccccc2c1=O` it was “inactive”.
Still for that read-out and setting: in the case of `CSC(C)(C)C=NO` it was “inactive”.
As for `Cc1cc(C)c(C(=O)P(=O)(c2ccccc2)c2ccccc2)c(C)c1`, the AC50 is 0.367 µM (active).
Regarding `Cn1[nH]nnc1=S`, the molecule was classed as inactive.
Take `CC(C)Nc1ccc(Nc2ccccc2)cc1`: the AC50 was 20 µM (active).
Consider `O=S1(=O)OCC2C(CO1)C1(Cl)C(Cl)=C(Cl)C2(Cl)C1(Cl)Cl` (stereo unspecified), for which the molecule was classed as inactive.
As for `CC(C)(C)c1ccccc1OP(=O)(Oc1ccccc1)Oc1ccccc1`, the AC50 is 17.2 µM (active).
As to `CCCCCCCc1ccc(O)cc1`, the outcome was inactive.

As usually defined, the AC50 is the concentration at which the activity in the assay is half-maximal.
